From PubChem BioAssay (NCI)
This is part of a sample that, as a whole, favours compounds with a hit. Of some 79,000 tested, about 15% had one in any assay. Calls of active or inactive are those of the source. Rule as the data show it: active = growth inhibition above about 70%; inactive = the rest.

Experiment: NCI Yeast Anticancer Drug Screen. Data for the rad50 strain (AID 155);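 also: 0% = growth of vehicle-only cultures of the same strain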
Details: S. cerevisiae rad50 strain growth inhibition; at 5.0 µM (retest, dose inferred, filed as 0.5); stronger effect = higher value
Summary of the method: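 Growth of the mutant yeast was measured after compound exposure and referenced to vehicle-treated cultures.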

SMILES | growth inhibition
OCCSCc1cc(Cl)cc(Cl)c1O | 7% (inactive)
CC(=O)Nc1ccccc1C(O)(c1ccccc1)c1ccccc1 | -2% (inactive)
Cc1cc(N=Nc2ccccc2C)c(N)cc1N | -12% (inactive)
O=C(Nc1ccc(Cl)cc1)Nc1nnc(/C=C/c2ccc(Cl)c(Cl)c2)o1 | -1% (inactive)
CCCCCCCCCCCC(=O)OCCOC(=O)CCCCCCCCCCC | -8% (inactive)
CCN(C(C)=O)c1ccc2c(c1)Cc1ccccc1-2 | 3% (inactive)
O=[N+]([O-])c1cccn2nc(C3OC(CO)C(O)C3O)nc12 (stereo not drawn) | 3% (inactive)
Oc1cc(CNCc2ccccc2)c(O)c(CNCc2ccccc2)c1 | 10% (inactive)
N#CSC#Cc1ccc(C#CSC#N)cc1 | 100% (active)
O=C(O)/C=C/C(=O)NNc1nc2ccccc2s1 | -4% (inactive)
COc1ccc2c(c1)[n+]([O-])c(-c1ccc(C)cc1)c(N)[n+]2[O-] | 17% (inactive)
C=CCc1cc([N+](=O)[O-])ccc1O | -4% (inactive)
CC(C)C1=CC23CCC4C(C)(C(=O)O)CCCC4(C)C2CC1c1c(O)ccc(O)c13 (stereo not drawn) | 30% (inactive)
NC(=O)C(CCc1cccc2ccccc12)c1ccccc1 (stereo not drawn) | 6% (inactive)
CC(CO)CCC(=O)C(C)C1C(=O)CC2CC3CC(O)CCC3(C)CC21C (stereo not drawn) | 3% (inactive)
Oc1c(Cl)cc(Cl)cc1/C=C1\C=Nc2ccccc21 | 1% (inactive)
CCCC(C(=O)OCCN1CCCC1(C)C)C1CCCC1 (stereo not drawn) | 17% (inactive)
OCCN1CCN(CCCN2c3cc(Cl)ccc3Sc3ccsc32)CC1 | -8% (inactive)
O=C(O)/C=C/c1ccc2c(c1)CCCC2 | 0% (inactive)
CC(NNC(=S)N1CCCC1)c1ccc2ccccc2n1 (stereo not drawn) | 24% (inactive)

SMILES | growth inhibition
c1cc(CCSSCCc2ccncc2)ccn1 | 7% (inactive)
CCOC(=O)C(N=Nc1ccc(Br)c(C)c1)C(C)=O (stereo not drawn) | -4% (inactive)
N#CC(C(=O)CCCC(=O)Nc1cccc([N+](=O)[O-])c1)c1cccc2ccccc12 (stereo not drawn) | 8% (inactive)
Cc1ccc(S(=O)(=O)NNC(=O)c2sc(-c3nc(C)c(C(=O)NNS(=O)(=O)c4ccc(C)cc4)s3)nc2C)cc1 | 2% (inactive)
Nc1nc(Cl)cc(Nc2ccc(Cl)c(Cl)c2)n1 | -1% (inactive)
CN(C)C=Nc1c2ccccc2nc2ccccc12 | 21% (inactive)
Cc1cc(N=[N+]=[N-])c2cc(C3CCCCC3)ccc2n1 | 12% (inactive)
CCN(CC)C(=O)CCCCC(=O)OC(C)C | 0% (inactive)
CC12CCC(C(Br)(Br)C1=O)C2(C)C (stereo not drawn) | 29% (inactive)
CCCCCCCCN(CCCCCCCC)C(=O)C(C)O (stereo not drawn) | 14% (inactive)
O=C1C=CC(=O)C1=Cc1ccc(Cl)c(Cl)c1 | 99% (active)
COc1ccc([N+](=O)[O-])cc1NC(=O)Nc1ccc(C(=O)OCC(C)C)cc1 | 11% (inactive)
CCOC(=O)n1c2ccccc2c(=O)n1CCO | -23% (inactive)
CC(=O)OC12CCC3C4CC=C5CC(O)CCC5(C)C4C(=O)C3C1(C)N1CC(C)CC(O)C1C2C (stereo not drawn) | 7% (inactive)
Cc1cccnc1NC(=S)Nc1ccccc1Cl | 2% (inactive)
CS(=O)(=O)OCCN(CCOS(C)(=O)=O)c1ccc(C=Nc2ccc(-c3cnc(-c4ccc(Cl)cc4)s3)cc2)c(Cl)c1 | 1% (inactive)
CC1(Cc2ccccc2)CCCC(C=O)C1=O.[Cu+2] (stereo not drawn) | 1% (inactive)
C[N+]1(c2ccccc2)C=C(c2ccccc2)SC1=S (stereo not drawn) | 7% (inactive)
CC12CCC3c4cc(O)ccc4CCC3C1CCC2O (stereo not drawn) | 4% (inactive)

Same assay, conditions: S. cerevisiae rad50 strain growth inhibition; at 50.0 µM (retest, dose inferred, filed as 5.0); stronger effect = higher value

SMILES | growth inhibition
OCCSCc1cc(Cl)cc(Cl)c1O | 76% (active)
CC(=O)Nc1ccccc1C(O)(c1ccccc1)c1ccccc1 | 0% (inactive)
Cc1cc(N=Nc2ccccc2C)c(N)cc1N | 56% (inactive)
O=C(Nc1ccc(Cl)cc1)Nc1nnc(/C=C/c2ccc(Cl)c(Cl)c2)o1 | -4% (inactive)
CCCCCCCCCCCC(=O)OCCOC(=O)CCCCCCCCCCC | -5% (inactive)
CCN(C(C)=O)c1ccc2c(c1)Cc1ccccc1-2 | 96% (active)
O=[N+]([O-])c1cccn2nc(C3OC(CO)C(O)C3O)nc12 (stereo not drawn) | 13% (inactive)
Oc1cc(CNCc2ccccc2)c(O)c(CNCc2ccccc2)c1 | 10% (inactive)
N#CSC#Cc1ccc(C#CSC#N)cc1 | 98% (active)
O=C(O)/C=C/C(=O)NNc1nc2ccccc2s1 | -1% (inactive)
COc1ccc2c(c1)[n+]([O-])c(-c1ccc(C)cc1)c(N)[n+]2[O-] | 98% (active)
C=CCc1cc([N+](=O)[O-])ccc1O | 80% (active)
CC(C)C1=CC23CCC4C(C)(C(=O)O)CCCC4(C)C2CC1c1c(O)ccc(O)c13 (stereo not drawn) | 98% (active)
NC(=O)C(CCc1cccc2ccccc12)c1ccccc1 (stereo not drawn) | 14% (inactive)
CC(CO)CCC(=O)C(C)C1C(=O)CC2CC3CC(O)CCC3(C)CC21C (stereo not drawn) | 41% (inactive)
Oc1c(Cl)cc(Cl)cc1/C=C1\C=Nc2ccccc21 | -5% (inactive)
CCCC(C(=O)OCCN1CCCC1(C)C)C1CCCC1 (stereo not drawn) | 38% (inactive)
OCCN1CCN(CCCN2c3cc(Cl)ccc3Sc3ccsc32)CC1 | 98% (active)
O=C(O)/C=C/c1ccc2c(c1)CCCC2 | 83% (active)
CC(NNC(=S)N1CCCC1)c1ccc2ccccc2n1 (stereo not drawn) | 96% (active)

SMILES | growth inhibition
c1cc(CCSSCCc2ccncc2)ccn1 | 89% (active)
CCOC(=O)C(N=Nc1ccc(Br)c(C)c1)C(C)=O (stereo not drawn) | 81% (active)
N#CC(C(=O)CCCC(=O)Nc1cccc([N+](=O)[O-])c1)c1cccc2ccccc12 (stereo not drawn) | 10% (inactive)
Cc1ccc(S(=O)(=O)NNC(=O)c2sc(-c3nc(C)c(C(=O)NNS(=O)(=O)c4ccc(C)cc4)s3)nc2C)cc1 | 98% (active)
Nc1nc(Cl)cc(Nc2ccc(Cl)c(Cl)c2)n1 | 91% (active)
CN(C)C=Nc1c2ccccc2nc2ccccc12 | 83% (active)
Cc1cc(N=[N+]=[N-])c2cc(C3CCCCC3)ccc2n1 | 99% (active)
CCN(CC)C(=O)CCCCC(=O)OC(C)C | -12% (inactive)
CC12CCC(C(Br)(Br)C1=O)C2(C)C (stereo not drawn) | 60% (inactive)
CCCCCCCCN(CCCCCCCC)C(=O)C(C)O (stereo not drawn) | 98% (active)
O=C1C=CC(=O)C1=Cc1ccc(Cl)c(Cl)c1 | 99% (active)
COc1ccc([N+](=O)[O-])cc1NC(=O)Nc1ccc(C(=O)OCC(C)C)cc1 | 36% (inactive)
CCOC(=O)n1c2ccccc2c(=O)n1CCO | -15% (inactive)
CC(=O)OC12CCC3C4CC=C5CC(O)CCC5(C)C4C(=O)C3C1(C)N1CC(C)CC(O)C1C2C (stereo not drawn) | 40% (inactive)
Cc1cccnc1NC(=S)Nc1ccccc1Cl | 99% (active)
CS(=O)(=O)OCCN(CCOS(C)(=O)=O)c1ccc(C=Nc2ccc(-c3cnc(-c4ccc(Cl)cc4)s3)cc2)c(Cl)c1 | 84% (active)
CC1(Cc2ccccc2)CCCC(C=O)C1=O.[Cu+2] (stereo not drawn) | 98% (active)
C[N+]1(c2ccccc2)C=C(c2ccccc2)SC1=S (stereo not drawn) | 86% (active)
CC12CCC3c4cc(O)ccc4CCC3C1CCC2O (stereo not drawn) | 54% (inactive)
